Compound activity from PubChem.
This is a sample that favours compounds with a hit; in the whole collection about 6.5% have one here.
NADH coupling: inhibition of NAD/NADH coupling enzymes, library profiling. coupled PK/LDH NADH assays, four targets. IC50, µM (doses to about 10 µM), for inactives: at the highest dose inhibition. hit rate 0.02% among 65,000. AID 774;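 active = single-dose screening hits from any of four coupled enzyme assays that gave an IC50 when retested across doses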;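 note: the DPM-DC format reads NADH fluorescence rather than 340 nm absorbance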
Fluor 339 460: intrinsic fluorescence of library compounds, ex339/em460 – biochemical, MLSMR library, data from DPM-DC assay, artefact control, profiling panel | hit rate 5.5% among 65,000 | compound autofluorescence, ex339/em460 nm, NADH buffer; hits give high values; 1 = no-compound wells, NADH background | fluorescence fold increase at 10 µM;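 active = at 10 µM, mean starting fluorescence two-fold or more over control wells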;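 note: signal is the first read of a kinetic run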
Spn PMK inh: S. pneumoniae PMK inhibition. purified PMK, PK/LDH-coupled NADH absorbance 340 nm. inhibition, % at 10 µM. hit rate 0.49% among 65,000. AID 539;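 active = top-ranked compounds by inhibition in the single 10 µM screen, taking a fixed number of the strongest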;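 note: 0% = full reaction with DMSO carrier and 100% = background rate without enzyme reaction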
Spn MK inh: S. pneumoniae mevalonate kinase inhibition; purified MK, PK/LDH-coupled NADH absorbance 340 nm; inhibition, % at 10 µM; hit rate 0.48% among 65,000;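 active = ranked among the strongest by inhibition in the single 10 µM screen, a fixed top-ranked set picked for dose follow-up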
DPM-DC inhibit: blocks S. pneumoniae diphosphomevalonate decarboxylase | hit rate 0.49% among 65,000 | purified DPM-DC, PK/LDH coupled NADH fluorescence | AID 556 | calls only at 10 µM;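 active = the 320 compounds with the highest percent inhibition in the single-dose primary screen, excluding strongly autofluorescent ones, cut at about 32% in these data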;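 note: kinetic rate of NADH fluorescence loss reporting ADP formed by the decarboxylase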
A340 absorber: absorbance at 340 nm | 65,000 tested, under 10 active | compound absorbance at 340 nm, fold over control | AID 708 | fold change at 10 µM;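 active = at 10 µM dose, initial 340 nm absorbance at least 2 fold that of control wells; inactive = change under 2 fold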;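 note: initial absorbance extrapolated from kinetic A340 decline of NADH oxidation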
The depositor's hits bear a star; i = inactive; . = not tested or not shown; + = active, no number.

SMILES | NADH coupling | Fluor 339 460 | Spn PMK inh | Spn MK inh | DPM-DC inhibit | A340 absorber
CCOC(=O)c1nc2sc(C)c(C)c2c(=O)[nH]1 | 12% | 3.7* | 14 | 10 | . | 1.1
CCOc1cc(C(=O)NCCN2CCOCC2)cc(OCC)c1OCC | 18% | 1.1 | 3 | 50* | i | 1
CCOc1ccc(C(=O)N2CCN(Cc3ccccc3)CC2)cc1 | 4% | 1.1 | 0 | 13 | i | 1
OCCNc1ncnc2c1ncn2Cc1ccccc1 | 9% | 1.1 | 12 | 14 | i | 0.97
CCCn1c(SCC(=O)NC(C)(C)C)nnc1C(C)C | 3% | 1.1 | 10 | 4 | i | 1
CNC(=O)C1C2C=CC3(O2)C1C(=O)N(CCOC)C3C(=O)NCc1ccc(OC)cc1 (stereo unspecified) | 1% | 1.1 | 0 | 4 | i | 1
Cc1ccc(-c2nnc3ccc(SCC(=O)N4CCCCC4)nn23)cc1 | 7% | 1.2 | 14 | 6 | i | 0.98
Cn1c(=N)c(S(=O)(=O)c2ccc(F)cc2)cc2c(=O)n3ccccc3nc21 | 13% | 3.4* | 15 | 10 | . | 1
CCc1nnc(NC(=O)Cn2nc(-c3ccccc3OC)ccc2=O)s1 | 7% | 1.1 | 14 | 8 | i | 0.99
COC(=O)c1ccc(Nc2cc(C)nc(-c3ccccc3O)n2)cc1 | 79% | 1.8 | 92 | 81* | + | 1.1
O=C(Nc1c(C(=O)Nc2cccc(F)c2)oc2ccccc12)c1ccc2c(c1)OCO2 | 3% | 5* | 6 | 0 | . | 1.1
COc1cccc2[nH]c3c(N4CCC(C)CC4)ncnc3c12 | 3% | 3.7* | 6 | 0 | . | 1.1
O=C(NCc1ccccc1)N1CCC(n2cnc3cc(F)ccc32)CC1 | 4% | 1.1 | 12 | 0 | i | 0.97
COc1cccc(-c2ccc(-c3noc(-c4ccccc4F)n3)c(OC)n2)c1 | 0% | 3.8* | 0 | 0 | . | 1.2
COC(=O)C(NC(=O)c1ccccc1)=C1C=C(C)OC(C)=C1 | 10% | 1.1 | 29* | 0 | i | 1.3
O=c1oc2ccccc2c(O)c1CN1CCCCC1 | 4% | 1.1 | 11 | . | i | 1
CC1(C)CC(=O)C2=C(C1)NC(=O)CC2c1cccc(F)c1 (stereo unspecified) | 4% | 1.2 | 12 | 0 | i | 0.99
N#Cc1c(N)oc(-c2ccccc2)c1-c1ccccc1 | 4% | 1.3 | 0 | 13 | i | 1.1
O=C1CC(C(=O)Nc2ccccc2C(=O)O)C(c2ccccc2)O1 (stereo unspecified) | 3% | 1.2 | 8 | 1 | i | 1
COc1ccc(-c2nc(C#N)c(NCc3ccc(F)cc3)o2)cc1OC | 17% | 3.9* | 20 | 13 | . | 1.1
COC(=O)c1[nH]c2cccc(OC)c2c1NC(=O)CCN1CCN(c2ccccc2OC)CC1 | 20% | 3.1* | 13 | 12 | + | 1
O=C(Nc1ccc2c(c1)OCCO2)C1CCCN(S(=O)(=O)c2cccnc2)C1 (stereo unspecified) | 3% | 1.1 | 2 | 6 | i | 1
CCOC(=O)c1cnc2c(-c3ccccc3)c(C)nn2c1N | 15% | 1.8 | 18 | 4 | i | 1.1
CCc1ccc(CCC(=O)Nc2ccc(C)c(C)c2)o1 | 5% | 1.1 | 10 | 10 | + | 0.98
O=C(CSc1cccc2cccnc12)N1CCCC1 | 3% | 3.9* | 4 | 1 | . | 1
SMILES | NADH coupling | Fluor 339 460 | Spn PMK inh | Spn MK inh | DPM-DC inhibit | A340 absorber
CC(C(=O)Nc1ccc2c(c1)OCO2)N(c1ccc(Cl)cc1)S(C)(=O)=O (stereo unspecified) | 3% | 1.1 | 6 | 3 | i | 1.1
N#Cc1nc(-c2ccco2)oc1N1CCc2ccccc2C1 | 8% | 3.8* | 8 | 8 | . | 1.1
Cc1cccn2c(=O)c3cc(C(=O)NCc4cccnc4)c(=N)n(C)c3nc12 | 9% | 1.9 | 9 | 3 | i | 1
CCOC(=O)c1c(NC(=O)c2cccs2)sc2c1CCCC2 | 17% | 2.3* | 19 | 14 | . | 1.1
O=C1c2oc3ccccc3c(=O)c2C(c2ccc(Cl)cc2)N1c1ncccn1 (stereo unspecified) | 3% | 1.1 | 4 | 4 | i | 1
Cc1ccc2cc(CCNC(=O)C(C)(C)C)c(=O)[nH]c2c1 | 2% | 1.2 | 7 | 0 | i | 1.1
